Compound activity deposited in PubChem BioAssay by Sanford-Burnham Center for Chemical Genomics.
CYP2C19 act: cytochrome P450 2C19 (human) activation; P33261; recombinant CYP2C19, luciferin-H EGE luminescence; hits give high values; 0 = fully inhibited enzyme, 1 = untreated enzyme; activation factor at 5 µM; 96,000 tested, under 10 active;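 active = activation factor of at least 2 at 5 µM in the primary screen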;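 note: 0 = wells with 2.5 mM tranylcypromine and 1 = vehicle-only wells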
Target sequence (P33261 whole entry, looked up): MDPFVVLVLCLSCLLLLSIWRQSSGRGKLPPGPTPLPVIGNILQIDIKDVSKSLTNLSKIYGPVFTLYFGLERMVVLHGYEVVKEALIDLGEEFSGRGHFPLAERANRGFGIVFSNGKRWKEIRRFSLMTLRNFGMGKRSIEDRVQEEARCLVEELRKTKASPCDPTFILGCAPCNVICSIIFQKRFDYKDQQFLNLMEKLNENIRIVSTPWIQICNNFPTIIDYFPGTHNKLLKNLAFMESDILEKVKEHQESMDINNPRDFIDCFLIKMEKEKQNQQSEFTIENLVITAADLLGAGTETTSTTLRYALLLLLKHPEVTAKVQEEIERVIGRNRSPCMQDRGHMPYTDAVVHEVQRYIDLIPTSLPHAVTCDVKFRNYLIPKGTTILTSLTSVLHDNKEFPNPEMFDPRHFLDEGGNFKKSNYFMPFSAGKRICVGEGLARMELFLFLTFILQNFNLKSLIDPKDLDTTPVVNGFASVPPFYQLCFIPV
CYP2C9 inhib: blocks human cytochrome P450 2C9; P11712; CYP2C9 Supersomes, luciferin-H conversion, luminescence; inhibition, % at 5 µM; 96,000 compounds, 20% hits; AID 777;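 active = blocking of liver enzyme CYP2C9 beyond about 50% at 5 µM, limit read from the data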
CD11b adhes inh: CD11b/CD18-fibrinogen binding inhibition; P05107+P11215; inhibition, % at 10 µM; 93,000 compounds, 0.54% hits; K562 CD11b/CD18 adhesion to fibrinogen, ATPlite luminescence; Mn2+ added to activate the integrin;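 active = primary inhibition of 50% or more at 10 µM, then 40% or more on retest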
CYP2C19 inhib: human CYP2C19 inhibition; P33261; CYP2C19 Supersomes, luciferin-H EGE luminescence, 30 min; inhibition, % at 5 µM; 96,000 compounds, 21% hits;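 active = CYP2C19 inhibition above a set limit at 5 µM in the primary screen, cut at about 50% in these data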;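 note: plate controls were negative control wells for no effect and 2.5 mM tranylcypromine positive control for full effect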
CD11b adhes enh: increases human CD11b/CD18 adhesion to fibrinogen | K562 CD11b/CD18 adhesion to fibrinogen, ATPlite luminescence | activation, % at 10 µM | 93,000 compounds, 0.07% hits | AID 1499;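 active = 10 µM primary screen giving 50% or more activity, confirmed by 40% or more on retest at that dose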
CYP2C9 activ: activators of human CYP2C9 | P11712 | recombinant CYP2C9, luciferin-H conversion, luminescence; hits give high values; factor 1 = untreated enzyme, 0 = blocked | activation factor at 5 µM | 96,000 compounds, 1.4% hits;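 active = activation factor of 2 or more for CYP2C9 at a 5 µM dose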;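 note: 0 = sulfaphenazole-blocked wells and 1 = vehicle-only wells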
Starred values were filed as active, the others as inactive; · = no result shown. Hits are enriched below; roughly 28% of the tested compounds scored in any of these assays.

SMILES | CYP2C19 act | CYP2C9 inhib | CD11b adhes inh | CYP2C19 inhib | CD11b adhes enh | CYP2C9 activ
CC1CCCN(c2ccc(C(=O)NCC3CCCO3)cn2)C1 (stereo unspecified) | 1 | -5 | -4 | -3 | -1 | 1.1
COc1ccc(CNC(=O)C(NS(=O)(=O)c2ccc3c(c2)CCCN3C(C)=O)C(C)C)cc1 (stereo unspecified) | 1 | 8 | 1 | -1 | -6 | 0.9
C=C(C)Cn1c(CCCNC(=O)CCC)nc2ccccc21 | 0.9 | -77 | -13 | 8 | 7 | 1.8
CCCc1cc(=O)[nH]c(SCc2cccc(C)c2)n1 | 0.8 | 44 | 0 | 21 | -1 | 0.6
Cc1nn(-c2ccccc2)c2sc(C(=O)OC3CCOC3=O)cc12 (stereo unspecified) | 0.7 | 68* | · | 31 | · | 0.3
c1ccc(-c2csc(Cc3nnc4n3CCCCC4)n2)cc1 | 0.8 | 6 | 2 | 24 | -3 | 0.9
Cc1cccc(Nc2nnc(SCC3CCCCO3)s2)c1 (stereo unspecified) | · | · | 10 | · | 7 | ·
Cc1cccc(NS(=O)(=O)c2cc(C(=O)NCCC3=CCCCC3)ccc2Cl)c1 | 0.7 | 68* | 7 | 26 | -6 | 0.3
O=[N+]([O-])c1ccc(OC/C=C2\Oc3ccc([N+](=O)[O-])cc3C2N2CCOCC2)cc1 (stereo unspecified) | 0.3 | 19 | 6 | 71* | -2 | 0.8
COc1ccc(CCNC(=O)C2CCN(S(=O)(=O)c3cnc[nH]3)CC2)cc1OC | 0.8 | 73* | -27 | 21 | -2 | 0.3
Cc1ccc(-c2nc(CS(=O)CC(=O)NCCC(C)C)c(C)o2)cc1 (stereo unspecified) | 0.5 | 68* | -18 | 49 | 1 | 0.3
Cc1ccccc1CSc1ccc(-c2ccc3c(c2)OCO3)nn1 | · | · | 70 | · | 0 | ·
C=CCn1c(N)c(C(=O)N2CCOCC2)sc1=S | 0.5 | 70* | -3 | 46 | -4 | 0.3
Cc1ccc(-c2nnn(CC(=O)N(CC(=O)NCc3ccccc3)c3cccc(C)c3C)n2)o1 | 0.6 | 78* | -2 | 41 | 4 | 0.2
COc1ccccc1-n1nc(C(=O)O)c2ccccc2c1=O | 1 | -8 | -16 | -3 | 5 | 1.1
COCCn1c(SCC(=O)NNC(=O)c2ccccc2)nc2ccccc2c1=O | · | · | 0 | · | -1 | ·
Cc1ccccc1C(=O)NCc1nnc(SCC(=O)N2CCN(c3ccccc3)CC2)n1C | 0.9 | 1 | -8 | 12 | -6 | 1
COc1nccc(Nc2ccccc2)c1C#N | 0.6 | 3 | -2 | 39 | 1 | 1
Cc1cccc(N2CCN(C(=O)C(C)C)CC2)c1C | 0.8 | 17 | -4 | 18 | 0 | 0.8
O=C(NCCN1CCOCC1)c1ccc2c(c1)N(Cc1ccccc1)C(=O)CS2 | 1 | -2 | -3 | -3 | -3 | 1
Cc1occc1C(=O)N1CCN(c2ccc(Cl)c(Cl)c2)CC1 | 0 | 83* | 3 | 98* | -4 | 0.2
CCOc1ccc(N(C(C)C(=O)NC(C)CC)S(C)(=O)=O)cc1 (stereo unspecified) | 0.7 | 25 | 3 | 28 | -3 | 0.8
CCOC(=O)c1c(NC(=O)CSc2nnnn2-c2ccccc2)sc2c1CCC(C)C2 (stereo unspecified) | 0.7 | 81* | -9 | 29 | 1 | 0.2
CCC1CC2CC(NC(C)=O)C1C2 (stereo unspecified) | 1.1 | -8 | · | -6 | · | 1.1
Cc1ccc(Cl)cc1N1CCN(C(=O)C2CCN(S(=O)(=O)c3cnc[nH]3)CC2)CC1 | 0.8 | 29 | -18 | 23 | -1 | 0.7
SMILES | CYP2C19 act | CYP2C9 inhib | CD11b adhes inh | CYP2C19 inhib | CD11b adhes enh | CYP2C9 activ
CCOc1ccc(N(CC(=O)Nc2ccc(OC)cc2)S(C)(=O)=O)cc1 | 0.9 | 20 | -9 | 11 | -3 | 0.8
CCOC(=O)C1=C(C)NC2=C(C(=O)CC(C)(C)C2)C1c1cccc(C)n1 (stereo unspecified) | 0.5 | 16 | 60 | 55* | -3 | 0.8
CCC(C)N(C(=O)Cn1nnc2ccccc21)C(C(=O)Nc1ccc(F)cc1)c1cccc(OC)c1 (stereo unspecified) | 0.7 | 19 | · | 27 | · | 0.8
CC(C)OP(=O)(OC(C)C)C1(O)C(=O)Nc2ccccc21 (stereo unspecified) | 1 | -13 | · | -4 | · | 1.1
COc1ccccc1Nc1nc(-c2sc(NC(=O)c3ccc([N+](=O)[O-])cc3)nc2C)cs1 | 0.6 | 78* | · | 44 | · | 0.2
Clc1ccc(-c2nc3cnccn3c2NC2CCCC2)cc1 | 0.2 | 89* | -6 | 76* | 5 | 0.1
N/C(=N\OC(=O)c1cc(Cl)ccc1Cl)c1cccnc1 | 0.3 | 34 | 0 | 72* | -4 | 0.7
CC(=O)OC(C(=O)Nc1ccccc1)C(C)S(=O)(=O)c1ccccc1 (stereo unspecified) | 0.3 | 32 | 8 | 65* | 1 | 0.7
Fc1ccc(Nc2nc(Oc3ccccc3F)nc(N3CCCC3)n2)cc1 | 1.2 | 39 | 19 | -19 | 1 | 0.6
Cc1cccc(-n2cnc(C(=O)N/N=C/c3ccccc3)c2)n1 | 1 | 9 | -35 | -3 | 2 | 0.9
CSc1nc2ccc(S(=O)(=O)N3CCOCC3)cc2s1 | 0 | 63* | -37 | 100* | 1 | 0.4
O=S(=O)(c1ccc(Cl)s1)N1CCN(C/C=C/c2ccccc2)CC1 | 0.2 | 80* | -8 | 78* | -1 | 0.2
CC(=O)Nc1ccc2oc(-c3ccccc3Br)nc2c1 | 0.7 | 73* | 12 | 27 | -3 | 0.3
CC(C)OCCCNC(=O)C1CCC(=O)N1C(C)C (stereo unspecified) | 1.1 | -8 | 7 | -7 | 0 | 1.1
CC(=O)Nc1ccc(NC(=O)CSc2nnc(-c3ccccc3)n2Cc2ccc3c(c2)OCO3)cc1 | 0.8 | 30 | · | 25 | · | 0.7
CC1CCN(C(=S)NC(=O)c2ccccc2)CC1 | 0.6 | 23 | -16 | 40 | 0 | 0.8
COc1ccc(C(=O)Cn2nnc(-c3ccccc3NC(=O)c3ccco3)n2)cc1 | 0.9 | 17 | 10 | 10 | -2 | 0.8
CC(C)CCNC(=O)NC(=O)COc1ccccc1C#N | 0.3 | 48 | -41 | 75* | 4 | 0.5
CC(=O)Nc1cc(-c2ccccc2)ccc1O | 0.7 | 4 | 62 | 33 | -1 | 1
Cc1ccc(S(=O)(=O)c2c(C)cc(C)nc2Oc2cccc(C)c2C)cc1 | 0.9 | 16 | 3 | 13 | 1 | 0.8
CC1CCC2(CC1)NC(=S)N(c1ccccc1)N2 (stereo unspecified) | 0.5 | 9 | -14 | 54* | -4 | 0.9
COc1cccc(NC(=O)Cn2c(=O)n(CC3CCCO3)c(=O)c3ccccc32)c1 (stereo unspecified) | 0.4 | 41 | -2 | 63* | 0 | 0.6
COc1ccc(C2=CC(c3c(C)nn(-c4ccccc4)c3Cl)n3nnnc3N2)cc1OC (stereo unspecified) | 0.1 | 93* | 28 | 91* | 0 | 0.1
O=S(=O)(Cc1ccccc1)N1CCN(Cc2ccc3c(c2)OCO3)CC1 | 0.1 | 54* | -10 | 91* | 1 | 0.5
Cn1ccnc1SCC(=O)Nc1cccc(O)c1 | 0.9 | 9 | 1 | 6 | -1 | 0.9
O=C(CN1CCOCC1)Nc1ccccc1-c1ccccc1 | 0.8 | -1 | -6 | 24 | 4 | 1
CCC(C)NC(=O)c1ccccc1NC(=O)c1ccc(CSc2ccccc2)cc1 (stereo unspecified) | · | · | -15 | · | 1 | ·
